Active and inactive are the calls of the source. How the source made its calls: active means hit-call score of the fitted dose curve at least 0.9, where 1 is the maximum; inactive means score below 0.9.

Read-out in the first test: Vascular cell adhesion molecule 1 (VCAM1), VCAM1 (gene 7412)
Put plainly: BSK_LPS_VCAM1: BioMAP Diversity Plus: LPS Assay for Vascular cell adhesion molecule 1 (VCAM1) Biomarker Activity (AID 2283086). The settings on record: primary human HUVEC with PBMC; actives raise or lower the signal. The method in brief: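 Human umbilical vein endothelial cells co-cultured with peripheral blood mononuclear cells under LPS stimulation were exposed to test chemical for 24 h. VCAM-1 levels were then measured by ELISA, with bidirectional curve fitting relative to DMSO as negative control and baseline.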
Turning to `Nc1cc([N+](=O)[O-])ccc1O`, the result was inactive.
Take `c1ccc2sc(SN(C3CCCCC3)C3CCCCC3)nc2c1`: the outcome was inactive.
Regarding `COc1cc(C=O)ccc1OC(=O)C(C)C`, the outcome was inactive.
As for `CC(C)c1ccc(C(C)C)cc1`, the result was inactive.

Read-out in a further test: CD38, CD38 (gene 952)
In words: BSK_SAg_CD38: BioMAP Diversity Plus: SAg Assay for CD38 Biomarker Activity (AID 2283087). The settings on record: primary human HUVEC with PBMC; actives raise or lower the signal. The method in brief: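 Fluorescence ELISA of cell-surface CD38 served as the read-out, with either increase or decrease fitted against DMSO controls. Cells were a human umbilical vein endothelium plus PBMC co-culture under SEB/TSST-1 stimulation, measured 24 h after dosing.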
As for `O=C(O)c1cn(C2CC2)c2cc(N3CCNCC3)c(F)cc2c1=O`, the result was inactive.
For the compound `C=C(C)C(=O)O[C@H]1C[C@@H]2CC[C@@]1(C)C2(C)C`, the AC50 was 33.8 µM (active).
Regarding `CCCCCCCCCCCCCCCCCC(=O)OCC(CC)CCCC` (stereo not drawn), the result was inactive.
`CC(C)(COC(=O)c1ccccc1)COC(=O)c1ccccc1`: the outcome was inactive.
The same measure, in the same setting: the result for `O=C(O)C[C@H](O)C[C@H](O)/C=C/c1c(C2CC2)nc2ccccc2c1-c1ccc(F)cc1` reads “inactive”; that for `CCc1c(C)cc(N)c(CC)c1N`, “inactive”; that for `CC(=O)OCCC(C)CC(C)(C)C` (stereo not drawn), “inactive”.
Turning to `O=C(O)c1cn(-c2ccc(F)cc2)c2cc(N3CCNCC3)c(F)cc2c1=O`, the outcome was inactive.
Take `CCn1c2ccccc2c2cc(N)ccc21`: the AC50 is 4.91 µM (active).
As to `O=C1OC2(c3cc(Br)c(O)c(Br)c3Oc3c2cc(Br)c(O)c3Br)c2c(Cl)c(Cl)c(Cl)c(Cl)c21`, the AC50 is 5.04 µM (active).
In the case of `OC1OC[C@@H](O)[C@H](O)[C@H]1O` (stereo partly drawn), the outcome was inactive.
For the compound `BrC1CCC(Br)C(Br)CCC(Br)C(Br)CCC1Br` (stereo not drawn), the AC50 was 4.57 µM (active).
As for `Nc1cc([N+](=O)[O-])ccc1Cl`, the result was inactive.
As to `CC(=O)O[C@]1(C(C)=O)CC[C@H]2[C@@H]3C[C@H](C)C4=CC(=O)CC[C@]4(C)[C@H]3CC[C@@]21C`, the result was inactive.
For `CCCCC(CC)COC(=O)/C=C\C(=O)OCC(CC)CCCC` (stereo not drawn), the outcome was inactive.
Consider `CCCCCCCCCC=O`, for which the half-maximal activity concentration (AC50) was 29.3 µM (active).
Still for that read-out and setting: then `CC1COc2ccccc2N1C(=O)C(Cl)Cl` (stereo not drawn), with 10.4 µM (active).
For the compound `O=P(c1ccccc1)(c1ccccc1)c1ccccc1`, the result was inactive.
With `OC[C@H]1O[C@H](O[C@]2(CCl)O[C@H](CCl)[C@@H](O)[C@@H]2O)[C@H](O)[C@@H](O)[C@H]1Cl`, the outcome was inactive.
In the case of `Nc1cc([N+](=O)[O-])ccc1O`, the outcome was inactive.
`c1ccc2sc(SN(C3CCCCC3)C3CCCCC3)nc2c1`: the AC50 was 7.65 µM (active).
With `COc1cc(C=O)ccc1OC(=O)C(C)C`, the outcome was inactive.
Consider `CC(C)c1ccc(C(C)C)cc1`, for which the result was inactive.

Read-out in another test: CD40, CD40 (gene 958)
In words: BSK_SAg_CD40: BioMAP Diversity Plus: SAg Assay for CD40 Biomarker Activity (AID 2283088). The settings on record: primary human HUVEC with PBMC; actives raise or lower the signal. The method in brief: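 HUVEC/PBMC co-culture, 24 h post-dose; CD40 by ELISA, fluorescence intensity; bidirectional fit vs DMSO negative control.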
Take `O=C(O)c1cn(C2CC2)c2cc(N3CCNCC3)c(F)cc2c1=O`: the result was inactive.
Take `C=C(C)C(=O)O[C@H]1C[C@@H]2CC[C@@]1(C)C2(C)C`: the half-maximal activity concentration (AC50) was 31.8 µM (active).
Consider `CCCCCCCCCCCCCCCCCC(=O)OCC(CC)CCCC` (stereo not drawn), for which the outcome was inactive.
With `CC(C)(COC(=O)c1ccccc1)COC(=O)c1ccccc1`, the AC50 is 32.3 µM (active).
In the case of `O=C(O)C[C@H](O)C[C@H](O)/C=C/c1c(C2CC2)nc2ccccc2c1-c1ccc(F)cc1`, the AC50 was 0.216 µM (active).
For the compound `CCc1c(C)cc(N)c(CC)c1N`, the outcome was inactive.
With `CC(=O)OCCC(C)CC(C)(C)C` (stereo not drawn), the result was inactive.
Still for that read-out and setting: the result for `O=C(O)c1cn(-c2ccc(F)cc2)c2cc(N3CCNCC3)c(F)cc2c1=O` reads “inactive”.
With `CCn1c2ccccc2c2cc(N)ccc21`, the AC50 is 6.33 µM (active).
With `O=C1OC2(c3cc(Br)c(O)c(Br)c3Oc3c2cc(Br)c(O)c3Br)c2c(Cl)c(Cl)c(Cl)c(Cl)c21`, the AC50 was 6.57 µM (active).
As for `OC1OC[C@@H](O)[C@H](O)[C@H]1O` (stereo partly drawn), the outcome was inactive.
For the compound `BrC1CCC(Br)C(Br)CCC(Br)C(Br)CCC1Br` (stereo not drawn), the AC50 was 4.59 µM (active).
Regarding `Nc1cc([N+](=O)[O-])ccc1Cl`, the outcome was inactive.
The same measure, in the same setting: then `CC(=O)O[C@]1(C(C)=O)CC[C@H]2[C@@H]3C[C@H](C)C4=CC(=O)CC[C@]4(C)[C@H]3CC[C@@]21C`, with “inactive”.
The same measure, in the same setting: then `CCCCC(CC)COC(=O)/C=C\C(=O)OCC(CC)CCCC` (stereo not drawn), with “inactive”; and `CCCCCCCCCC=O`, with “inactive”.
With `CC1COc2ccccc2N1C(=O)C(Cl)Cl` (stereo not drawn), the AC50 was 7.65 µM (active).
In the case of `O=P(c1ccccc1)(c1ccccc1)c1ccccc1`, the result was inactive.
Regarding `OC[C@H]1O[C@H](O[C@]2(CCl)O[C@H](CCl)[C@@H](O)[C@@H]2O)[C@H](O)[C@@H](O)[C@H]1Cl`, the outcome was inactive.
As to `Nc1cc([N+](=O)[O-])ccc1O`, the outcome was inactive.
For the compound `c1ccc2sc(SN(C3CCCCC3)C3CCCCC3)nc2c1`, the AC50 is 7.96 µM (active).
In the case of `COc1cc(C=O)ccc1OC(=O)C(C)C`, the outcome was inactive.
In the case of `CC(C)c1ccc(C(C)C)cc1`, the outcome was inactive.

Read-out in another test: CD69, CD69 (gene 969)
Put plainly: BSK_SAg_CD69: BioMAP Diversity Plus: SAg Assay for CD69 Biomarker Activity (AID 2283089).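 On AC50: cell surface CD69 protein quantified by ELISA with fluorescence detection.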 The following applies: primary human HUVEC with PBMC; actives raise or lower the signal. The method, boiled down:
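Primary human vascular co-culture (umbilical vein endothelium with peripheral blood mononuclear cells) exposed to test chemical for 24 h. CD69 levels quantified by fluorescence ELISA; DMSO served as negative control for bidirectional fitting.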
On to `O=C(O)c1cn(C2CC2)c2cc(N3CCNCC3)c(F)cc2c1=O`, for which the outcome was inactive.
In the case of `C=C(C)C(=O)O[C@H]1C[C@@H]2CC[C@@]1(C)C2(C)C`, the AC50 is 30.8 µM (active).
`CCCCCCCCCCCCCCCCCC(=O)OCC(CC)CCCC` (stereo not drawn): the result was inactive.
Take `CC(C)(COC(=O)c1ccccc1)COC(=O)c1ccccc1`: the AC50 was 31.7 µM (active).
Turning to `O=C(O)C[C@H](O)C[C@H](O)/C=C/c1c(C2CC2)nc2ccccc2c1-c1ccc(F)cc1`, the half-maximal activity concentration (AC50) is 0.109 µM (active).
Regarding `CCc1c(C)cc(N)c(CC)c1N`, the result was inactive.
In the case of `CC(=O)OCCC(C)CC(C)(C)C` (stereo not drawn), the outcome was inactive.
Same read-out and setting: the result for `O=C(O)c1cn(-c2ccc(F)cc2)c2cc(N3CCNCC3)c(F)cc2c1=O` reads “inactive”.
Regarding `CCn1c2ccccc2c2cc(N)ccc21`, the AC50 was 4.02 µM (active).
Still for that read-out and setting: then `O=C1OC2(c3cc(Br)c(O)c(Br)c3Oc3c2cc(Br)c(O)c3Br)c2c(Cl)c(Cl)c(Cl)c(Cl)c21`, with 6.39 µM (active).
Turning to `OC1OC[C@@H](O)[C@H](O)[C@H]1O` (stereo partly drawn), the outcome was inactive.
As for `BrC1CCC(Br)C(Br)CCC(Br)C(Br)CCC1Br` (stereo not drawn), the outcome was inactive.
On to `Nc1cc([N+](=O)[O-])ccc1Cl`, for which the outcome was inactive.
As to `CC(=O)O[C@]1(C(C)=O)CC[C@H]2[C@@H]3C[C@H](C)C4=CC(=O)CC[C@]4(C)[C@H]3CC[C@@]21C`, the outcome was inactive.
As to `CCCCC(CC)COC(=O)/C=C\C(=O)OCC(CC)CCCC` (stereo not drawn), the result was inactive.
With `CCCCCCCCCC=O`, the AC50 is 29.9 µM (active).
For `CC1COc2ccccc2N1C(=O)C(Cl)Cl` (stereo not drawn), the concentration at half-maximal activity (AC50) is 5.91 µM (active).
Regarding `O=P(c1ccccc1)(c1ccccc1)c1ccccc1`, the outcome was inactive.
As to `OC[C@H]1O[C@H](O[C@]2(CCl)O[C@H](CCl)[C@@H](O)[C@@H]2O)[C@H](O)[C@@H](O)[C@H]1Cl`, the result was inactive.
On the same count and under the same terms, the result for `Nc1cc([N+](=O)[O-])ccc1O` reads “inactive”.
As for `c1ccc2sc(SN(C3CCCCC3)C3CCCCC3)nc2c1`, the AC50 was 5.79 µM (active).
With `COc1cc(C=O)ccc1OC(=O)C(C)C`, the outcome was inactive.
`CC(C)c1ccc(C(C)C)cc1`: the result was inactive.
